Only some compounds are listed: those with a hit (about 1.8% of all), similar ones and a draw of the others.
MsrA inhibitor = bovine MsrA inhibition; purified bovine MsrA, absorbance read-out; inhibition, % at 15.5 µM; hit rate 0.75% among 360,000; in the data active means inhibition above about 4.5%
GC-B act = GC-B (human) receptor activation | P20594 | HEK293-GC-B cells, CNP EC30, cGMP TR-FRET; 0% at EC30 CNP, 100% saturating CNP | activation, % at 10 µM | hit rate 0.11% among 370,000;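 active means activation at 10 µM reaching about 35% in either raw or pattern-adjusted values, limit read from the data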
HTR2A ag = mouse HTR2A agonism via beta-arrestin recruitment; P35363; CHO-K1 mHTR2A beta-arrestin complementation, luminescence; percent of 30 µM serotonin response; activation, % at 7.6 µM; hit rate 0.66% among 360,000; AID 624169;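 active means activation above a run cutoff, the mean activation of all tested compounds plus 3 SD, cut at about 14% in these data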
Target sequence (P35363 whole entry, looked up): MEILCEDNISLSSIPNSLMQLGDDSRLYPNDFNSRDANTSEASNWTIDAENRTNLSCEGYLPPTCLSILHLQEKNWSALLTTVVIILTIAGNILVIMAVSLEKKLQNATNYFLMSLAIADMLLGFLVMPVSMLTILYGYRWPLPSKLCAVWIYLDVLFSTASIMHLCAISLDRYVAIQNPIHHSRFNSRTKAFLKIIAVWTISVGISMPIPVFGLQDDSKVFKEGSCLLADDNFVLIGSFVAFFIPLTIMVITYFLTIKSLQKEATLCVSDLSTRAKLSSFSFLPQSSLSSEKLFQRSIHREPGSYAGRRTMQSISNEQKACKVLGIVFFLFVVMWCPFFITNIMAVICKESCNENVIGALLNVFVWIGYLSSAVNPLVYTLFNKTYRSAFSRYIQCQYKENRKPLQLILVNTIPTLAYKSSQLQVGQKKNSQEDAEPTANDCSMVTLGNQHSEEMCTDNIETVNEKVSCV
GC-A act = GC-A (human) enzyme activation; HEK293 GC-A cells, cGMP TR-FRET, EC30 ANP; 0% at EC30 ANP, 100% saturating ANP; activation, % at 10 µM; hit rate 0.14% among 370,000; AID 1671463; in the data active means activation above about 40%
MsrA act = activators of bovine methionine sulfoxide reductase A. purified bovine MsrA, absorbance read-out. activation, % at 10.6 µM. hit rate 0.3% among 360,000; in the data active means activation above about 7.5%
MOR ag counter = counter-screen for mouse HTR2A agonists: human mu opioid receptor agonists; shares compounds with HTR2A ag; U2OS OPRM1 beta-arrestin PathHunter, luminescence; DMSO 0%, DAMGO 9.3 µM 100%; AID 624380; activation, % at 9.3 µM; hit rate 5.3% among 2,300;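 active means mean activation above the mean of DMSO-only wells plus 3 SD, cut at about 0.5% in these data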
m5-HT2A ag conf = mouse HTR2A agonism confirmed. CHO-K1 PathHunter beta-arrestin recruitment, luminescence; DMSO 0%, 30 µM serotonin 100%. shares compounds with HTR2A ag. activation, % at 7.6 µM. hit rate 19% among 2,300. AID 624381;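 active means mean activation across triplicates above the hit threshold derived in the original primary screen, cut at about 15% in these data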
Hits are given with their value; n = inactive; x = not tested or not shown.

SMILES | MsrA inhibitor | GC-B act | HTR2A ag | GC-A act | MsrA act | MOR ag counter | m5-HT2A ag conf
CCOc1ccccc1C=C1CCc2ccccc2C1=O | n | n | 30 | n | n | n | n
CCCNCC1C(Oc2ccc(Cl)cc2Cl)C(=O)N1c1cccc(C)c1C (stereo not given) | n | n | 17 | n | n | n | n
O=C(COC(=O)c1ccco1)Nc1ccc(N2CCOCC2)cc1 | n | n | 17.2 | n | n | n | n
O=C(CSc1nnc(-c2ccccn2)n1-c1ccccc1)Nc1ccccc1-c1ccccc1 | x | n | x | n | x | x | x
NC[C@@H]1O[C@H](C23CC4CC(CC(C4)C2)C3)Cc2c1ccc(O)c2O | n | n | 26 | n | n | n | 100
CCOC(=O)C(C(=O)OCC)C(C)(C)/C(C)=N\Nc1ccc([N+](=O)[O-])cc1[N+](=O)[O-] | n | n | n | n | n | x | x
CC(C)CN=CC1=C(O)c2ccccc2C1=O | n | n | n | n | n | x | x
CC(C)(C)n1nnnc1C(C1CC1)N1CCN(C/C=C/c2ccccc2)CC1 (stereo not given) | n | n | 20 | n | n | n | 35
C[C@@H]1CN([C@@H](C)CO)S(=O)(=O)c2ccc(Br)cc2O[C@@H]1CN(C)S(=O)(=O)c1cn(C)cn1 | n | n | 17 | n | n | n | n
CN(C(=O)CN1C(=O)NC2(CCc3ccccc32)C1=O)C1CCS(=O)(=O)C1 (stereo not given) | n | n | 18.4 | n | n | n | n
CSc1nc(C)cc(NC(N)=O)n1 | n | n | 14.7 | n | n | n | n
CCOC(=O)c1cc2ccc(OC(=O)c3ccco3)cc2oc1=O | n | n | n | n | n | x | x
CCOc1ccc(-c2cc(C(=O)N3CCCC3)c3ccccc3n2)cc1 | x | x | 15 | x | n | n | n
CC(C)N=c1c([N+](=O)[O-])nn(C)n1O | n | n | 15.3 | n | n | n | n
N#C/C(=C(/O)c1cc2ccccc2o1)c1nc2ccccc2s1 | n | n | n | n | n | x | x
CCCc1[nH]nc2c1C(c1ccsc1)C(C#N)=C(N)O2 (stereo not given) | n | n | 21 | n | n | n | n
CN1CCCN(C(=O)C2CCN(c3ncnc4c3sc3cccc(F)c34)CC2)CC1 | x | n | x | n | x | x | x
Cc1ccc(-c2cc(-c3nnc(SCC(=O)NC4CCCCC4)n3N)[nH]n2)cc1 | x | n | x | n | x | x | x
CCN(CC)CCN(Cc1cc2cc3c(cc2[nH]c1=O)OCCO3)C(=S)NCC(C)C | n | n | 22.0 | n | n | n | n
COc1ccccc1NC(=O)CN1CCN(c2ccccn2)CC1 | n | n | 16 | n | n | n | 37
COc1cccc(-c2nc3ccccc3c(=O)o2)c1 | n | n | n | n | n | x | x
COc1ccccc1-c1nc2c(c(SCC(=O)N3CCCCC3)n1)Cc1c(CO)cnc(C)c1O2 | n | n | 15 | n | n | n | n
CC(C)(C)c1ccc(S(=O)(=O)NC(=O)C2(C)CCN2C(=O)C2(c3ccc(Cl)cc3)CC2)cc1 (stereo not given) | n | n | n | n | n | x | x
CCS(=O)(=O)Nc1ccc2c(c1)C(=O)N(C)[C@@H]1CC[C@H](CC(=O)NCCOC)O[C@H]1CO2 | x | n | x | n | x | x | x
CC(=O)OC12CCCN(C1)/C(=C/c1ccccc1)C2 (stereo not given) | x | n | x | n | x | x | x
SMILES | MsrA inhibitor | GC-B act | HTR2A ag | GC-A act | MsrA act | MOR ag counter | m5-HT2A ag conf
C=CCn1c(N)c(C(=O)Nc2cccc(C)c2)c2nc3ccccc3nc21 | n | n | 20 | n | n | n | n
c1ccc(-c2c(-c3ccccc3)n(Cc3ccco3)c3ncnc(NCCCn4ccnc4)c23)cc1 | n | n | n | n | n | x | x
CN(C(=O)Cn1nc(C(=O)O)c2ccccc2c1=O)C1(C#N)CCCCC1 | n | n | 19 | n | n | n | n
Cc1ccccc1S(=O)(=O)N1CCC(c2nc3ccccc3o2)CC1 | x | n | x | n | x | x | x
COCCCNC(=O)c1csc([C@H]2C[C@H](O)[C@@H](CO)O2)n1 | n | n | 18.6 | n | n | n | n
CCOC(=O)C1(Cc2ccccc2)CCN(Cc2ccccc2OC)CC1 | x | n | x | n | x | x | x
OCC[C@H]1C[C@@H](O)[C@H](O)[C@@]2(Cc3ccccc3CO2)O1 | n | n | 14.8 | n | n | n | n
Cc1ccc(Cn2c(C)c(C(=O)NCc3cccc(C(F)(F)F)c3)sc2=O)cc1 | n | n | n | n | n | x | x
O=S1(=O)CCC(NC(=S)N2CCCCC2)C1 (stereo not given) | n | n | 17.1 | n | n | n | n
CCNC(=O)C[C@H]1CC[C@H]2[C@@H](COc3ccc(NC(=O)Nc4ccccc4)cc3C(=O)N2C)O1 | x | n | x | n | x | x | x
Cc1ccccc1C(=O)N1CCC(C(=O)N2CCN(c3ncccn3)CC2)CC1 | n | n | n | n | n | x | x
CC(Nc1cc(N2CCCC2)ccc1[N+](=O)[O-])c1ccccc1 (stereo not given) | n | x | n | x | n | x | x
C[C@@H]1CN[C@H](CCO)/C1=C\c1ccccc1 | n | n | 16 | n | n | n | n
FC(F)(F)Oc1ccc(Cn2ccc3ccc(-c4ccc5ccn(Cc6ccccc6)c5c4)cc32)cc1 | x | n | x | n | x | x | x
FC(F)(F)c1ccc(N/N=C/c2cccnc2)nc1 | n | n | n | n | n | x | x
COc1cc(/C=C2\CCc3ccccc3C2=O)cc(OC)c1OC | n | n | 19 | n | n | n | n
O=C(COc1cccc2ccccc12)Nc1cc(Cl)ccc1C(=O)O | n | n | n | n | n | x | x
CCOC(=O)C1(C)CCN1C(=O)c1cccs1 (stereo not given) | n | n | n | n | n | x | x
NS(=O)(=O)c1ccc2nc(NC(=O)CS(=O)(=O)c3ccccc3)sc2c1 | n | n | n | n | n | x | x
CN(C)S(=O)(=O)c1cc(NC(=O)CN2CCN(c3ccccc3)CC2)ccc1Cl | n | n | 18 | n | n | n | 45
COc1ccccc1C(=O)NC(=O)COC(=O)c1ccc([N+](=O)[O-])cc1 | n | n | 17.7 | n | n | n | n
CCCCCc1cc(=O)oc2c(C(CCN3CCN(c4ccccc4)CC3)c3ccc4c(c3)OCO4)c(OC)cc(OC)c12 (stereo not given) | n | n | 21.8 | n | n | n | 49.1
